# Compound activity (PubChem BioAssay)
# D1 PAM – potentiators of human D1 dopamine receptor; P21728; HEK293 TREx D1 cells, calcium flux, dopamine EC20 potentiation; potentiation, % at 10 µM; hit rate 0.036% among 360,000; AID 504651; in the data active = potentiation above about 30%; note: 0% is about no effect
# TRHR agonist – agonists of human TRH receptor; P34981; hit rate 0.18% among 360,000; AID 493084; activation, % at 2 µM; TRHR cells, calcium flux fluo-8, FDSS agonist mode; note: 0% is about no effect
# Target sequence (P34981 whole entry, looked up): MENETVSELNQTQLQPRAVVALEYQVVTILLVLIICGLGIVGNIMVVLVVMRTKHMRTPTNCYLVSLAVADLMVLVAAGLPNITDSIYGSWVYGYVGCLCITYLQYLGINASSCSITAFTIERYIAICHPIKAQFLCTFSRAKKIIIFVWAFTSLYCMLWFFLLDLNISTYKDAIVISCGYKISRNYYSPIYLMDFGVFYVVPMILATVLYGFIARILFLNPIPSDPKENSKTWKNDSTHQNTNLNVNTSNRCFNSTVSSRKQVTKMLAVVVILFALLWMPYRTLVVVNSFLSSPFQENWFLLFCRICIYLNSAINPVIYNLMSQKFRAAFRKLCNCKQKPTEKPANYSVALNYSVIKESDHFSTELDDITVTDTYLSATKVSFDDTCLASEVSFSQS
#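 Fluo-8-loaded TRHR cells; 10 s baseline, compound added, kinetic Ca2+ fluorescence read 1/s, agonist mode.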
# TRHR enhancer – TRH receptor (human) allosteric enhancement; TRHR cells, fluo-8 calcium fluorescence, EC20 TRH enhancement; enhancement, % at 2 µM; hit rate 0.66% among 360,000; in the data active = enhancement above about 30%; note: 0% is about no effect
#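 TRHR-expressing cells loaded with fluo-8 calcium dye were read kinetically (ex 480/em 530) during compound addition, then stimulated with an EC20 of TRH (10 nM final). Enhancement of the Gq-mediated intracellular calcium response was scored.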
# D1 ag – activates the human D1 dopamine receptor. P21728. HEK293 T-REx D1 cells, calcium flux, agonist mode. activation, % at 2 µM. hit rate 1% among 360,000. AID 504660; note: 0% is about no effect
#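 Tetracycline-induced HEK293 TREx D1 cells, force-coupled to calcium signalling, were dye-loaded with a no-wash calcium kit. Compound was pin-added after a 10 s baseline. Fluorescence was read kinetically at 1 cycle/s for 180 s, with calcium rises flagged as agonism.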
# D1 antag – human D1 dopamine receptor antagonism | P21728 | HEK293 TREx D1 cells, calcium flux, dopamine EC80; hits give low values | activity change, negative = inhibition, % at 10 µM | hit rate 3.2% among 360,000; in the data active = activity change below about -30%; note: % is set by controls: 0 for no effect and ±100 for the full control effect
#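 After overnight tetracycline induction at 30 C, force-coupled D1 HEK293 cells took up a no-wash calcium dye at room temperature. Compounds were added and monitored 180 s, and the response to EC80 dopamine was then recorded.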
# Numbers without * were called inactive; / = not tested or not shown; ! = repeats disagree. Most compounds without a hit are left out; they make up all but 4.7% or so of the library. Cut-off read from the data, not from the text of the source, unless noted: active = activation above about 30%; inactive = the rest.
SMILES,D1 PAM,TRHR agonist,TRHR enhancer,D1 ag,D1 antag
Clc1ccc2c(N3CCOCC3)ccnc2c1,-2,1,-1,3,-3
CCCn1c(CCC(=O)Nc2cc(Cl)c(OC)cc2OC)nc2cccnc21,-1,-1,-1,0,-2
COc1ccc(OC)c(NC(=O)Nc2ccc3c(c2)CCC3)c1,-6,-1,-3,1,-49*
O=C1Nc2ccccc2C12OCCCO2,-3,0,-7,3,-44*
CN(c1ccc(C(=O)Nc2cccnc2)cc1)S(=O)(=O)c1ccc(Cl)cc1,-2,-1,-1,15,-41*
COc1ccc(OC)c2sc(N3CCN(C(=O)C4CC4)CC3)nc12,2,0,2,-2,/
CCOc1ccc(CCNC(=O)CCc2c(C)nc3c4c(C)cc(C)nc4nn3c2C)cc1,-3,-2,15,-1,-36*
O=C(CN1CCC(Cc2ccccc2)CC1)NCCc1ccc(F)cc1,-7,-2,1,2,5
CC(C)(C)c1cc(/C=N/NC(=O)Cc2nc3ccccc3[nH]2)cc(C(C)(C)C)c1O,-3,-1,7,2,-35*
CNC(=O)N(O)C1N(/N=C/c2ccc(N(C)C)cc2)C(=S)SC1(C)C (stereo not given),-4,0,-8,2,-13
COc1ccc(-c2nc3cccc(C)n3c2NCc2ccco2)cc1OC,-8,0,-2,0,-31*
Cc1cc(=O)n(Cc2ccccc2)c2c1c(C)nn2C,-5,0,12,5,-12
CCN(CC)CCCn1c2c(c(SCC(=O)Nc3nccs3)nc1=O)CCC2,0,0,-6,2,-56*
COc1ccc(C)cc1S(=O)(=O)NC1CCCCCC1,0,0,2,2,-4
O=C(Nc1ccc2oc(-c3cc(Br)ccc3Cl)nc2c1)c1cc2ccccc2o1,-2,-1,13,0,11
CSc1nc(N)nc(SCC(=O)Nc2cccc(F)c2)c1C#N,-13,-1,5,19,-44*
Cc1ccc(NC(=O)C2CC(=O)N(Cc3ccccc3)C2)nc1 (stereo not given),2,0,1,2,-4
COc1ccc(C2C(C#N)=C(N)Oc3cc(C)n(Cc4ccncc4)c(=O)c32)cc1 (stereo not given),-2,0,5,0,-35*
COc1ccc(-n2ncc(C(=O)N3CCN(c4cc(C)ccc4C)CC3)c2C2CCN(C(=O)OC(C)(C)C)CC2)cc1,-6,1,3,1,-31*
Oc1ccc(C[C@H]2CNCCN2CCC23CC4CC(CC(C4)C2)C3)cc1,1,0,6,24,1
CC(C)c1ccc(CNc2nc(-c3ccco3)nn2S(=O)(=O)c2ccccc2)cc1,1,1,-13,4,-4
N#Cc1nc(COc2ccc(F)cc2)oc1N1CCC(Cc2ccccc2)CC1,2,0,2,48*,0
Cc1cccc(C(=O)Nc2ccccc2OCc2cc(=O)n3ccccc3n2)c1,0,0,-5,-1,-3
COc1ccc(NC(C)=O)cc1NC(=O)c1cccc(S(=O)(=O)N2CCc3ccccc32)c1,-4,-1,9,0,-32*
CCCn1nc(-c2ccccc2)c2nc3ccccc3nc21,8,16,-3,70*,5
SMILES,D1 PAM,TRHR agonist,TRHR enhancer,D1 ag,D1 antag
c1coc(CNC2CCCCCCC2)c1,-2,0,-1,3,-48*
O=C1C2CCCCN2C(=O)N1CCN1CCN(c2ccc([N+](=O)[O-])cc2)CC1 (stereo not given),6,0,-1,7,-33*
O=C(Nc1c(-c2ccccc2)nc2ccccn12)c1ccccc1,-2,0,-5,6,2
CC1=C(C(=O)OC(C)C)C(c2cccnc2)n2ncnc2N1 (stereo not given),/,2,-3,1,-34*
COc1ccc(N=Cc2c[nH][nH]c2=O)cc1,-3,0,1,1,-33*
COc1ccc(Nc2c(-c3ccc(C)o3)nc3ccc(Cl)cn23)cc1,-1,0,-6,4,-2
CCc1cccc(NC(=O)CC(c2ccc(OC)cc2)N2Cc3ccccc3C2=O)c1 (stereo not given),-3,1,3,5,-5
